Measured values: the supplement of paper PMC5940239

Legend:
[1] = tested on: Madurella mycetomatis MM55; experiment: percent growth relative to solvent control; higher = less inhibition, active = 20 or less; details: 100 µM; 7 days
[2] = tested on: Madurella mycetomatis MM55; details: 7 days
[3] = tested on: Madurella mycetomatis MM55; experiment: IC90; higher = less potent; details: 7 days

Row | SMILES | percent growth [1] | IC50 [2] [µM] | IC90 [3] [µM]
1 | Cc1nn(Cc2ccccc2)c(Cl)c1C(=O)NC1CCCCCC1 | 91.1% (inactive) |  | 
2 | Cc1cccc(C(=O)Nc2ccnc(N(C)C3CCN(CC(C)C)CC3)c2)c1 | 1.78% (active) | 26.2 | 53.4
3 | Cc1nn(C)c(C)c1NS(=O)(=O)c1c(Cl)cc(-c2ccnc(N3CCNCC3)c2)cc1Cl | 86% (inactive) |  | 
4 | CC1COC(Cn2cncn2)(c2ccc(Oc3ccc(Cl)cc3)cc2Cl)O1 (centres undefined) | 0.489% (active) |  | 
5 | CO/N=C(\C(=O)OC)c1ccccc1CO/N=C(\C)c1cccc(C(F)(F)F)c1 | 0.385% (active) | 1.05 | 28.1
6 | CO/C=C(/C(=O)OC)c1ccccc1Oc1cc(Oc2ccccc2C#N)ncn1 | 1.6% (active) | 0.6 | 20.4
7 | Nc1c2c(nc3sc4c(c13)CCCC4)CCCC2 | -0.0392% (active) | 9.7 | 16.4
8 | O=C1O[C@@H](CO)CN1c1cc(F)c(C2=CCN(Cc3ccccc3)CC2)c(F)c1 | 70.2% (inactive) |  | 
9 | CCc1nn(C)c(C(=O)NCc2ccc(Oc3ccc(C)cc3)cc2)c1Cl | 46.6% (inactive) |  | 
10 | O=C1O[C@@H](COc2ccon2)CN1c1cc(F)c(C2=CCN(Cc3ccccc3)CC2)c(F)c1 | 20.9% (inactive) |  | 
11 | Cc1cc(C2=NOC(c3cc(Cl)c(F)c(Cl)c3)(C(F)(F)F)C2)ccc1C(=O)NCc1ccc2c(c1)C(C)(C)OB2O (centres undefined) | 124% (inactive) |  | 
12 | CC1(C)OB(O)c2ccc(C3=NOC(c4cc(Cl)c(F)c(Cl)c4)(C(F)(F)F)C3)cc21 (centres undefined) | -0.6% (active) | 11.7 | 19.4
13 | CC(C)(C)C(O)C(Oc1ccc(-c2ccccc2)cc1)n1cncn1 (centres undefined) | -0.373% (active) |  | 
14 | CO[C@@H]1CN(c2ccc(C#CC3(O)CN4CCC3CC4)c(Cc3ccccc3)n2)C[C@H]1O (some centres undefined) | 81.3% (inactive) |  | 
